According to PubChem BioAssay AID1159580 (chemical genetic matrix, 2015):
Where “and” joins values, the source holds several entries; their conditions need not be identical. Equal values may be shown once. In all, about 5,500 compounds went through this assay and about 2,000 (36%) were called active. About 18% were inconclusive and are not listed. Rule as the data show it: active = normalized growth mostly below about 0.91 (no sharp cut-off); inconclusive = no clear call, values can overlap the other calls; inactive = mostly above about 0.92. The list shows a part of the results.

Test: chemical genetic growth profiling, strain panel (AID 1159580);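 also: tested at 20 µM; growth read once vehicle control cultures reached saturation at 30 °C; 1 = growth at the plate median or of vehicle wells; lower values mean less growth of the strain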
Conditions: growth OD

Measured: normalized growth

CC[C@H]1OC(=O)[C@H](C)[C@@H](O[C@H]2C[C@@](C)(OC)[C@@H](O)[C@H](C)O2)[C@H](C)[C@@H](O[C@@H]2O[C@H](C)C[C@H](N(C)C)[C@H]2O)[C@](C)(O)C[C@@H](C)CN(C)[C@H](C)[C@@H](O)[C@]1(C)O
inactive: S. cerevisiae deletion strains, locus YAL013W, strain DEP1, hits give low values 0.993 | S. cerevisiae deletion strains, locus YBR021W, strain FUR4, hits give low values 0.96 | S. cerevisiae deletion strains, locus YBR229C, strain ROT2, hits give low values 0.988 | S. cerevisiae deletion strains, locus YCL029C, strain bik1, hits give low values 0.962 | S. cerevisiae deletion strains, locus YDL035C, strain GPR1, hits give low values 0.969 | S. cerevisiae deletion strains, locus YDL074C, strain BRE1, hits give low values 1.01 | S. cerevisiae deletion strains, locus YDL101C, strain DUN1, hits give low values 0.987 | S. cerevisiae deletion strains, locus YDL134C, strain PPH21, hits give low values 0.993 | S. cerevisiae deletion strains, locus YDL185W, strain tfp1, hits give low values 0.962 | S. cerevisiae deletion strains, locus YDL192W, strain arf1, hits give low values 0.96 | S. cerevisiae deletion strains, locus YDR101C, strain arx1, hits give low values 0.972 | S. cerevisiae deletion strains, locus YDR150W, strain NUM1, hits give low values 1 | S. cerevisiae deletion strains, locus YDR162C, strain NBP2, hits give low values 1.01 | S. cerevisiae deletion strains, locus YDR318W, strain mcm21, hits give low values 0.948 | S. cerevisiae deletion strains, locus YDR388W, hits give low values 0.978 | S. cerevisiae deletion strains, locus YDR502C, strain sam2, hits give low values 0.984 | S. cerevisiae deletion strains, locus YEL061C, strain CIN8, hits give low values 0.996 | S. cerevisiae deletion strains, locus YER110C, hits give low values 0.972 | S. cerevisiae deletion strains, locus YER155C, strain BEM2, hits give low values 0.991 | S. cerevisiae deletion strains, locus YER167W, strain BCK2, hits give low values 0.964 | S. cerevisiae deletion strains, locus YGL078C, strain dbp3, hits give low values 0.979 | S. cerevisiae deletion strains, locus YGL086W, strain mad1, hits give low values 0.951 | S. cerevisiae deletion strains, locus YGL248W, strain PDE1, hits give low values 0.992 | S. cerevisiae deletion strains, locus YGR078C, strain PAC10, hits give low values 1.02 | S. cerevisiae deletion strains, locus YGR135W, strain pre9, hits give low values 0.986 | S. cerevisiae deletion strains, locus YGR229C, strain SMI1, hits give low values 0.988 | S. cerevisiae deletion strains, locus YGR252W, strain gcn5, hits give low values 0.876 | S. cerevisiae deletion strains, locus YHR030C, strain SLT2, hits give low values 0.988 and 0.962 | S. cerevisiae deletion strains, locus YHR079C, strain IRE1 (second series), hits give low values 0.965 | S. cerevisiae deletion strains, locus YHR079C, strain IRE1, hits give low values 0.965 | S. cerevisiae deletion strains, locus YHR094C, strain hxt1, hits give low values 0.969 | S. cerevisiae deletion strains, locus YHR129C, strain ARP1, hits give low values 0.996 | S. cerevisiae deletion strains, locus YHR200W, strain rpn10, hits give low values 0.977 | S. cerevisiae deletion strains, locus YIL066C, strain RNR3, hits give low values 0.987 | S. cerevisiae deletion strains, locus YIL073C, strain SPO22, hits give low values 0.895 | S. cerevisiae deletion strains, locus YIL125W, strain kgd1, hits give low values 0.983 | S. cerevisiae deletion strains, locus YIR030C, strain dcg1, hits give low values 0.975 | S. cerevisiae deletion strains, locus YJL095W, strain BCK1, hits give low values 1.03 and 0.999 | S. cerevisiae deletion strains, locus YJL134W, strain LCB3, hits give low values 0.992 | S. cerevisiae deletion strains, locus YJL168C, strain set2, hits give low values 0.979 | S. cerevisiae deletion strains, locus YJL187C, strain SWE1 (second series), hits give low values 0.993 | S. cerevisiae deletion strains, locus YJR043C, strain POL32, hits give low values 0.966 | S. cerevisiae deletion strains, locus YJR066W, strain TOR1, hits give low values 0.956 | S. cerevisiae deletion strains, locus YJR075W, strain HOC1, hits give low values 1 | S. cerevisiae deletion strains, locus YKL009W, strain mrt4, hits give low values 0.992 | S. cerevisiae deletion strains, locus YKL068W, hits give low values 0.995 | S. cerevisiae deletion strains, locus YKL085W, strain MDH1 (second series), hits give low values 0.974 | S. cerevisiae deletion strains, locus YKL085W, strain MDH1, hits give low values 0.974 | S. cerevisiae deletion strains, locus YKL190W, strain CNB1, hits give low values 0.996 | S. cerevisiae deletion strains, locus YKR001C, strain vps1, hits give low values 0.961 | S. cerevisiae deletion strains, locus YLR039C, strain RIC1, hits give low values 0.965 | S. cerevisiae deletion strains, locus YLR058C, strain SHM2, hits give low values 0.992 | S. cerevisiae deletion strains, locus YLR102C, strain apc9, hits give low values 0.976 | S. cerevisiae deletion strains, locus YLR113W, strain HOG1, hits give low values 0.986 | S. cerevisiae deletion strains, locus YLR262C, strain YPT6, hits give low values 0.999 | S. cerevisiae deletion strains, locus YLR268W, strain sec22, hits give low values 0.994 | S. cerevisiae deletion strains, locus YLR330W, strain CHS5, hits give low values 0.991 | S. cerevisiae deletion strains, locus YLR342W, strain FKS1 (second series), hits give low values 0.963 | S. cerevisiae deletion strains, locus YLR371W, strain rom2, hits give low values 0.964 | S. cerevisiae deletion strains, locus YLR418C, strain cdc73, hits give low values 1.03 | S. cerevisiae deletion strains, locus YML016C, strain PPZ1, hits give low values 0.991 | S. cerevisiae deletion strains, locus YML032C, strain rad52, hits give low values 0.942 | S. cerevisiae deletion strains, locus YML124C, strain tub3, hits give low values 0.984 | S. cerevisiae deletion strains, locus YMR078C, strain ctf18, hits give low values 0.964 | S. cerevisiae deletion strains, locus YMR223W, strain ubp8, hits give low values 0.949 | S. cerevisiae deletion strains, locus YMR263W, strain SAP30, hits give low values 1 | S. cerevisiae deletion strains, locus YMR307W, strain GAS1, hits give low values 0.788 | S. cerevisiae deletion strains, locus YNL067W, strain RPL9B, hits give low values 1.01 | S. cerevisiae deletion strains, locus YNL128W, strain TEP1, hits give low values 1 | S. cerevisiae deletion strains, locus YNL153C, strain GIM3, hits give low values 1.03 | S. cerevisiae deletion strains, locus YNL183C, strain NPR1, hits give low values 0.92 | S. cerevisiae deletion strains, locus YNL233W, strain BNI4, hits give low values 1.01 | S. cerevisiae deletion strains, locus YNL250W, strain rad50, hits give low values 0.978 | S. cerevisiae deletion strains, locus YNL271C, strain bni1, hits give low values 0.976 | S. cerevisiae deletion strains, locus YNL298W, strain CLA4, hits give low values 0.972 | S. cerevisiae deletion strains, locus YNL307C, strain MCK1, hits give low values 0.945 | S. cerevisiae deletion strains, locus YNL322C, strain KRE1, hits give low values 0.995 | S. cerevisiae deletion strains, locus YNR052C, strain pop2, hits give low values 0.957 | S. cerevisiae deletion strains, locus YOL006C, strain TOP1, hits give low values 0.951 | S. cerevisiae deletion strains, locus YOL012C, strain htz1 1.44 | S. cerevisiae deletion strains, locus YOL147C, strain pex11, hits give low values 0.981 | S. cerevisiae deletion strains, locus YOR061W, strain CKA2, hits give low values 0.972 | S. cerevisiae deletion strains, locus YOR069W, strain VPS5, hits give low values 0.989 | S. cerevisiae deletion strains, locus YOR136W, strain idh2, hits give low values 0.969 | S. cerevisiae deletion strains, locus YOR144C, strain elg1, hits give low values 0.976 | S. cerevisiae deletion strains, locus YOR184W, strain ser1, hits give low values 0.973 | S. cerevisiae deletion strains, locus YOR231W, strain MKK1, hits give low values 0.968 | S. cerevisiae deletion strains, locus YOR316C, strain cot1, hits give low values 0.978 | S. cerevisiae deletion strains, locus YPL055C, strain LGE1, hits give low values 1.01 | S. cerevisiae deletion strains, locus YPL241C, strain CIN2, hits give low values 0.994 | S. cerevisiae deletion strains, locus YPL256C, strain CLN2, hits give low values 0.963 | S. cerevisiae deletion strains, locus YPR119W, strain clb2, hits give low values 0.981 | S. cerevisiae deletion strains, locus YPR141C, strain kar3, hits give low values 0.98 | S. cerevisiae deletion strains, locus YPR163C, strain tif3, hits give low values 0.974 | S. cerevisiae deletion strains, locus YPR167C, strain met16, hits give low values 0.984 | S. cerevisiae deletion strains, strain wtn01, hits give low values 0.978 | S. cerevisiae strains, strain wild type, hits give low values 0.982
